Results: PubChem BioAssay AID720566 (Broad Institute, 2013)
Results with a measured potency or affinity are listed apart.

These molecules were tested against Protein disulfide-isomerase A6 (Homo sapiens) (UniProt Q15084) (assay: reduced insulin turbidity driven by ERp5 (PDIA6) – biochemical, absorbance 650 nm, cherry-picked samples, dose response (AID 720566;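 also: negative values mean less insulin aggregation so ERp5 inhibition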)). Conditions: Recombinant ERp5 insulin aggregation; series mostly up to 35 µM; activity change, negative = inhibition: at the top concentration;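 active = in all runs, an absorbance decrease of 25% or more of the average positive control decrease; inconclusive = runs conflict, with both active and inactive results; inactive = all runs inactive, opposite-direction effects included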.
Protein disulfide-isomerase A6 (Homo sapiens), sequence (Q15084 whole entry, looked up): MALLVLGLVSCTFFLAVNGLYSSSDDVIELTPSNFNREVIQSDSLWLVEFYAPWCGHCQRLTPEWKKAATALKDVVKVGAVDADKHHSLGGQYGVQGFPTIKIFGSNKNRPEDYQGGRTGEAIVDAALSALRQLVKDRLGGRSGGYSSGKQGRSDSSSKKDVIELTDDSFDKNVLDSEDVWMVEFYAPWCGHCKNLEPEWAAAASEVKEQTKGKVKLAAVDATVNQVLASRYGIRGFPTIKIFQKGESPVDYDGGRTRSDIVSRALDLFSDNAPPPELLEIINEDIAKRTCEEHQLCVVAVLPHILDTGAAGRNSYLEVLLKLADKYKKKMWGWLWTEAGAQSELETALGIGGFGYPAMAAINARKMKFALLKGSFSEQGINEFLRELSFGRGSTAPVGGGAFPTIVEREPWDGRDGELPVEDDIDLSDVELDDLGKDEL

Activity change, negative = inhibition, inactive:
COCCNC(=O)c1ccccc1NS(=O)(=O)c1ccc(C)c([N+](=O)[O-])c1 25%, C[C@H]1CN([C@@H](C)CO)C(=O)c2cccc(NC(=O)c3nc4ccccc4s3)c2O[C@@H]1CN(C)C(=O)Nc1ccc(C(F)(F)F)cc1 4.47%, CC(C)(C)c1cc(NC(=O)c2ccco2)no1 8.27%, CCC(=O)Nc1ccc2c(c1)C(=O)N(C)[C@H]1CC[C@H](CC(=O)NCC3CC3)O[C@H]1CO2 -1.49%, O=C1[C@@H](c2ccccc2)CC[C@@H]2C=CC[C@H]3CCN1[C@@H]32 -1.07%, C[C@@H]1CN([C@@H](C)CO)C(=O)c2cc(C#CC3CCCCC3)cnc2O[C@@H]1CN(C)S(=O)(=O)c1ccccc1 -8%, COc1ccc(NC(=O)N(C)C[C@H]2Oc3ccc(NS(=O)(=O)c4ccccc4)cc3C(=O)N([C@@H](C)CO)C[C@@H]2C)cc1 3.91%, Cc1noc(C)c1NC(=O)Nc1ccc2c(c1)C(=O)N([C@H](C)CO)C[C@@H](C)[C@@H](CN(C)C(=O)Nc1ccc(F)cc1)O2 0.559%, Cc1cc2occ(CC(=O)NNC(=O)c3ccccc3)c2cc1C -18.2%, CCC(=O)N(C)C[C@H]1Oc2cc(-c3ccc(C#N)cc3)ccc2S(=O)(=O)N([C@@H](C)CO)C[C@@H]1C -6.46%, C[C@@H]1CN([C@@H](C)CO)C(=O)Cc2cc(NC(=O)Nc3ccc(C(F)(F)F)cc3)ccc2O[C@@H]1CN(C)Cc1ccc(Cl)c(Cl)c1 6.89%, CCc1csc(CCNC(=O)C2CCC(=O)N(CCc3cccc(F)c3)C2)n1 (stereo not drawn) -8.21%, C[C@H](O)C#Cc1cnc2c(c1)C(=O)N([C@@H](C)CO)C[C@H](C)[C@H](CN(C)CC1CCCCC1)O2 -10.5%, COc1ccc(Cc2nnc(SCC(=O)NC3(C#N)CCCCC3)n2N)cc1 3.28%, C[C@@H]1CN([C@H](C)CO)C(=O)c2cccc(NC(=O)Nc3cccc4ccccc34)c2O[C@@H]1CN(C)C(=O)Nc1ccc(C(F)(F)F)cc1 -7.04%, O=C(C[C@H]1C[C@@H]2c3cc(NC(=O)CC4CC4)ccc3O[C@@H]2[C@@H](CO)O1)NCc1ccc(-c2ccccc2)cc1 -3.76%, COc1ccc(NC(=O)Nc2ccc3c(c2)C(=O)N([C@H](C)CO)C[C@H](C)[C@@H](CN(C)C(=O)C2CCCCC2)OCCCC[C@H](C)O3)cc1 10.1%, O=C(c1cccc(F)c1)N1CCCCN2[C@H](C1)[C@H](c1ccc(-c3ccccc3)cc1)[C@@H]2CO 10.4%, CCCNC(=O)C[C@@H]1C[C@H]2c3cc(NS(C)(=O)=O)ccc3O[C@H]2[C@@H](CO)O1 -8.39%, O=C(NC1CCCC1)[C@@H]1[C@@H](CO)[C@@H]2Cn3c(ccc(-c4cccnc4)c3=O)[C@H]1N2CC1CC1 2.79%, CCN(c1ccccc1)S(=O)(=O)c1ccc(OC)c(NC(=O)c2c(C)noc2C)c1 -6.23%, COc1cccc(CC(=O)NNC(=O)CN(C)S(=O)(=O)c2ccc(C)cc2)c1 6%, CC(C)NC(=O)N(C)C[C@@H]1Oc2ncc(-c3cc4ccccc4o3)cc2C(=O)N([C@H](C)CO)C[C@@H]1C 4.66%, COc1ccc(S(=O)(=O)Nc2ccc3c(c2)C(=O)N([C@H](C)CO)C[C@H](C)[C@H](CN(C)C(=O)Nc2ccccc2)O3)cc1 -9.35%, CCN(CC)S(=O)(=O)c1cc(NC(=O)c2ccc(-n3cncn3)c([N+](=O)[O-])c2)ccc1C -4.42%, Cc1ccc(S(=O)(=O)N(C)C)cc1NC(=O)COC(=O)C1(c2ccccc2)CC1 9.17%, COc1cccc(S(=O)(=O)N2CC3(CN(C(=O)Nc4cccc(F)c4)[C@H](CO)c4[nH]c5cc(OC)ccc5c43)C2)c1 4.84% [at 30 µM], CCCNC(=O)C[C@@H]1C[C@H]2c3cc(NC(=O)CC4CC4)ccc3O[C@H]2[C@H](CO)O1 3.18%, C[C@@H]1CN([C@H](C)CO)C(=O)c2cc(NC(=O)Nc3ccc(F)cc3)ccc2O[C@H]1CN(C)Cc1ccc(-c2ccccc2)cc1 0.559%, CC(=O)Nc1ccc2c(c1)C(=O)N(C)[C@@H]1CC[C@@H](CC(=O)NCC3CC3)O[C@H]1CO2 4.34%, CC(C)CC#Cc1ccc2c(c1)O[C@@H](CN(C)C(=O)c1ccccn1)[C@@H](C)CN([C@@H](C)CO)S2(=O)=O -13.4%, COc1ccc2c3c([nH]c2c1)[C@H](CO)N(C(=O)CN(C)C)CC31CCN(CC2CCCC2)CC1 0.289%, Cc1ccc(S(=O)(=O)N(CC(O)CN2CCOCC2)c2cccc([N+](=O)[O-])c2)cc1 (stereo not drawn) -10.8%
